Rows were chosen to be rich in hits. Some 8.2% of all compounds tested hit in one or more screens of this group.
KB-3-1 cytotox = kills parental KB-3-1 adenocarcinoma cells | KB-3-1 viability, CellTiter-Glo ATP luminescence, 72 h | Potency, µM (highest dose often 46.1 µM), usual class: cytotoxic | 1.4% of 400,000 active; note: % is set by controls: 0 for no effect and ±100 for the full control effect; nearly all actives have a fitted effect of over 60% in size
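Cytotoxicity measured as CellTiter-Glo luminescence after 72 h at 37 C. Compound titrations were pinned onto drug-naive KB-3-1 parental adenocarcinoma cells grown in DMEM with 10% FBS, and normalized data fitted to concentration-response curves.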
KB-V1 cytotox = KB-V1 MDR subline cytotoxicity; KB-V1 MDR cells viability, CellTiter-Glo, 72 h; Potency, µM (highest dose often 46.1 µM), most hits filed as cytotoxic; 3.4% of 400,000 active; AID 1347076; note: % is set by controls: 0 for no effect and ±100 for the full control effect; nearly all actives have a fitted effect of over 60% in size
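Cells of the MDR subline KB-V1 are plated, dosed with compound at multiple concentrations, and incubated 72 h at 37 degrees C; CellTiter-Glo is then added and luminescence read after 10 min.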
SW480 rereplic = induces DNA re-replication in SW480 colon adenocarcinoma cells | SW480 DNA re-replication, Hoechst DNA content imaging, 48 h | Potency, µM (doses to about 46.1 µM), without a hit: top-dose re-replication activation, hits mostly activators | 1.8% of 340,000 active; note: % of control where 0% means no effect; nearly all actives have a fitted effect of over 55% in size
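First, 250 cells per well were seeded. Next, compound or vehicle (23 nL) was pinned in, plates sat 48 hr at 37 C. Finally Hoechst was added for 40 min before fluorescence scanning.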
ELG1 DNA repair = blocks ELG1-dependent DNA repair in HEK293T cells; HEK293T ELG1-luciferase reporter, luminescence, 16 h; DNA damage induced by 5-fluorouridine; Potency, µM (series often up to 46.1 µM), for the others: top-dose activity change, negative = inhibition, most hits filed as inhibitors; 2.3% of 330,000 active; note: % is set by controls: 0 for no effect and ±100 for the full control effect; nearly all actives have a fitted effect of over 55% in size
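Luminescence from the luciferase reporter, measured 30 min after ONE-Glo reagent at room temperature, was the read-out. Beforehand, 2,000 cells per well were exposed for 16 hr at 37 °C to 5-fluorouridine together with compound or vehicle.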
MCF10A rereplic = DNA re-replication induction in MCF 10a cells; Potency, µM (titrated, usually from 46.1 µM), for the others: top-dose activity, positive = re-replication, hits mostly activators; MCF 10A DNA re-replication, Hoechst nuclear intensity, 48 h; 2.9% of 350,000 active; note: % of control where 0% means no effect; nearly all actives have a fitted effect of over 50% in size
The depositor's hits bear a star; i = inactive; ? = inconclusive; / = no result shown; [ ] = another dose, or the depositor's remark. Calls come from the whole dose curve; as a rule, active = well fitted curve in the direction sought with a large enough effect; inconclusive = small, poorly fitted or top-dose-only effect, or another doubt; inactive = no such curve, though single readings can be large; an effect the other way counts as inactive or inconclusive. Potency is the fitted concentration of half-maximal effect.

SMILES	KB-3-1 cytotox	KB-V1 cytotox	SW480 rereplic	ELG1 DNA repair	MCF10A rereplic
CC(=O)c1ccc(NC(=O)c2ccc(COc3ccccc3[N+](=O)[O-])o2)cc1	?	10.3µM*	0.6%	-23.9%	1.5%
COc1cc2[nH]c(=S)nc(NCc3cccs3)c2cc1OC	i	i	-12.9%	7.3%	-13.9%
Cc1c(C(=O)N2CCN(C/C=C/c3ccccc3)CC2)oc2c(F)cccc12	i	16.4µM*	-4.4%	-13.7%	11.2%
Cc1ccsc1/C=C/c1ccc2cccc(O)c2n1	?	13µM*	?	?	?
O=[N+]([O-])c1ccc(C2CCCC/C2=N\OCc2cccc(F)c2)c([N+](=O)[O-])c1 (stereo not drawn)	i	10.3µM*	0.6%	?	20.9%
O/N=C/c1cn(-c2ccccc2)nc1-c1cccnc1	i	i	-0.2%	14.5%	0.8%
COc1cccc(CNC(=O)CSc2nnc(C)c3c(C)n(-c4ccccc4)nc23)c1OC	i	i	/	/	/
O=C(O)COc1ccccc1/C=C1\SC(=Nc2ccc(F)cc2)N(c2ccc(F)cc2)C1=O	i	?	?	-7.1%	6.51µM*
Cc1nc(-c2ccc(NC(=O)/C=C\C(=O)O)cc2)cs1	i	i	-80.0%	?	-4.5%
CCOC(=O)c1c(CN2CCOCC2)n(-c2ccccc2)c2cc(Br)c(OC)cc12	?	18.4µM*	?	?	23.1µM*
CC(C)[C@H](NC(=O)c1ccccc1F)C(=O)OCCN1C(=O)c2ccccc2C1=O	i	14.6µM*	0.7%	?	-0.8%
COc1ccc(C2=Nn3c(nnc3-c3ccccc3OC)SC2)cc1OCC1CC1	?	i	2.31µM*	?	?
Cc1ccc(C(=O)N2CCCC(CCC(=O)N3CCN(c4ccccn4)CC3)C2)cc1 (stereo not drawn)	i	i	22.3%	-22.9%	1.1%
S=C1SCN(Cc2cccnc2)CN1Cc1cccnc1	?	?	?	23.1µM*	13µM*
O=C1NC(c2cccs2)Nc2ccccc21 (stereo not drawn)	i	i	19.5%	-9.8%	9.9%
Cc1ccc2cc(CN(CCCO)S(=O)(=O)c3cccc4nsnc34)c(=O)[nH]c2c1	i	i	22.3%	9.2µM*	2.3%
CCC(=O)N1CCc2cc(S(=O)(=O)NC(CC(C)C)C(=O)N3CCc4ccccc43)ccc21 (stereo not drawn)	i	13µM*	?	-11.9%	6.5%
COc1ccc(NC(=O)Nc2cccc3c2O[C@H](CN(C)S(=O)(=O)c2cn(C)cn2)[C@@H](C)CN([C@H](C)CO)C3=O)cc1	i	i	-1.4%	10.7%	12.0%
CC(=O)c1ccc(OCc2ccc(C(=O)c3ccccc3)cc2)cc1	14.6µM*	16.4µM*	-13.5%	-14.0%	12.6%
O=C(NC(=S)NC(CO)Cc1ccccc1)c1ccc(F)cc1 (stereo not drawn)	i	i	-5.1%	?	18.8%
COc1cccc(NC(=O)CN(C)C(=O)C(CCSC)NC(=O)c2ccco2)c1 (stereo not drawn)	i	18.4µM*	1.1%	-4.2%	-0.9%
O=C(/C=C/c1cccs1)Nc1cccc([S+](=O)([O-])Nc2ccccc2F)c1	i	i	/	/	/
CC(C)C[C@@H](CN1CCC[C@@H]1CN1C(=S)NC[C@@H]1Cc1ccccc1)N1C[C@H](Cc2ccc(O)cc2)N(CC2CCCCC2)C1=S	i	i	/	/	/
O=C1c2ccccc2C(=O)c2c(/C=C/N3CCCCC3)ccnc21	7.31µM*	2.31µM*	20.6µM*	/	?

High-throughput results (PubChem BioAssay)
